# Assay results published in the supplement of paper PMC13380429.
# Unmarked numbers belong to inactive results.
# System: Vero E6 infected with SARS-CoV-2
# Experiment: inhibition of SARS-CoV-2 cytopathic effect; higher = more antiviral protection, active = above 15
# Conditions: 48 h
SMILES,inhibition of SARS-CoV-2 cytopathic effect (1 nM),inhibition of SARS-CoV-2 cytopathic effect (8.33 nM),inhibition of SARS-CoV-2 cytopathic effect (100 nM),inhibition of SARS-CoV-2 cytopathic effect (833.33 nM),inhibition of SARS-CoV-2 cytopathic effect (10000 nM)
CC(=O)N(c1onc(C)c1C)S(=O)(=O)c1ccc(N)cc1 [sulfisoxazole-acetyl],-4.04%,-3.48%,-3.58%,-0.91%,0.37%
CC(=O)Nc1ccc(C(=O)NC(C)(C)C)cc1,-4.86%,-3.67%,-1.32%,-3.41%,-0.2%
Cc1cn([C@H]2C[C@H](N=[N+]=[N-])[C@@H](CO)O2)c(=O)[nH]c1=O [zidovudine],3.53%,3.15%,6.14%,2.68%,-0.41%
CCN(CC)CCNC(=O)COc1ccc(OC)cc1 [mefexamide],1.84%,2.71%,-0.86%,-0.89%,-2.3%
CC(C)NCC(O)c1cc(O)cc(O)c1 (stereo not given) [metaproterenol],-0.95%,3.21%,0.75%,-1.4%,0.75%
CCc1cc2c(cc1CC)CC(NC[C@H](O)c1ccc(O)c3[nH]c(=O)ccc13)C2 [indacaterol],-4.02%,-0.7%,-0.83%,-1.99%,-2.01%
CN1CCC(Nc2ncc3ncnc(Nc4ccc(F)c(Cl)c4)c3n2)CC1,0.68%,1.23%,-4.55%,-7.55%,-2.79%
CCC(=O)O[C@H](CC(=O)O)C[N+](C)(C)C [levocarnitine-propionate],-0.81%,4.36%,0.32%,3.36%,0.31%
CC(C)N(CCCCOCC(=O)NS(C)(=O)=O)c1cnc(-c2ccccc2)c(-c2ccccc2)n1 [selexipag],-0.52%,-1.02%,-0.43%,-0.43%,-1.53%
C=CC(=O)Nc1cccc(Nc2nc(Nc3ccc(Oc4ccnc(C(=O)NC)c4)cc3)ncc2F)c1,-1.65%,1.5%,0.39%,-1.84%,9.86%
C[C@H](NC[C@H](O)CP(=O)(O)Cc1ccccc1)c1ccc(Cl)c(Cl)c1,2.41%,3.89%,1.35%,1.79%,4.47%
O=C(Nc1ccc(Cl)nc1)c1ccc(Cl)cc1,0.45%,1.94%,2.79%,0.19%,0.84%
CC(C)(C)c1cc(NC(=O)Nc2ccc(-c3cn4c(n3)sc3cc(OCCN5CCOCC5)ccc34)cc2)no1 [quizartinib],-1.91%,-0.28%,0.83%,-4.72%,-4.89%
O.O=[Si]=O.O=[Si]=O.O=[Si]=O.O=[Si]=O.[O]=[Mg].[O]=[Mg].[O]=[Mg],-4.07%,0.07%,-1.66%,5.91%,8.79%
COc1ccn2ncc(-c3nc4[nH]nc(NC(=O)c5ccc(F)cc5)c4cc3F)c2c1,1.72%,-0.95%,0.38%,-3.07%,-6.79%
O=S(=O)(F)Cc1ccccc1 [phenylmethylsulfonyl-fluoride],-2.45%,-1.22%,2.93%,0.75%,1.71%
N#C/C(=C\c1cccn1S(=O)(=O)c1cccc([N+](=O)[O-])c1)S(=O)(=O)c1ccc(F)cc1,-0.59%,-0.34%,-0.6%,-2%,-0.73%
N#Cc1ccccc1-c1cc(-c2ccccn2)cn(-c2ccccc2)c1=O [Perampanel],2.02%,0.93%,4.1%,-0.14%,-5.2%
CC[C@]12C=CCN3CC[C@@]4(c5cc([C@@]6(C(=O)OC)C[C@@H]7C[C@@H](C(C)(F)F)CN(Cc8c6[nH]c6ccccc86)C7)c(OC)cc5N(C)[C@H]4[C@@](O)(C(=O)OC)[C@@H]1OC(C)=O)[C@@H]32 [Vinflunine Ditartrate],3.38%,3.35%,2.91%,-2.99%,-3.92%

SMILES,inhibition of SARS-CoV-2 cytopathic effect (1 nM),inhibition of SARS-CoV-2 cytopathic effect (8.33 nM),inhibition of SARS-CoV-2 cytopathic effect (100 nM),inhibition of SARS-CoV-2 cytopathic effect (833.33 nM),inhibition of SARS-CoV-2 cytopathic effect (10000 nM)
COc1cc2ncnc(Nc3ccc(Oc4ccccc4)cc3)c2cc1OC [SRC-kinase-inhibitor-I],14.1%,2.88%,0.56%,-4.38%,-9.32%
COc1ccc(C(=O)Nc2sc3c(c2C(N)=O)CCCC3)cc1OC,-0.36%,-0.47%,-3.78%,-0.85%,0.05%
C[N+]12CCCCC1CCC(=C(c1cccs1)c1cccs1)C2 (stereo not given) [tiquizium],-3.91%,-0.22%,2.71%,-2.14%,-3.03%
CCCC(=O)OCOC(=O)C1=C(C)NC(C)=C(C(=O)OC)C1c1cccc(Cl)c1Cl (stereo not given) [cleviprex],3.04%,3.86%,2.92%,0.61%,4.07%
CN(C)CCCC(=O)Nc1ccc(C(=O)Nc2cccc(Nc3ncc(Cl)c(-c4c[nH]c5ccccc45)n3)c2)cc1,1%,-3.04%,-1.78%,-0.35%,-3.93%
C/C(=N\NC(=O)C(NC(=O)c1ccccc1)c1n[nH]c(=O)c2ccccc12)c1cccc(Br)c1 (stereo not given),-0.71%,2.21%,0.8%,3.15%,4.46%
OCCOCCN1CCN(C(c2ccccc2)c2ccc(Cl)cc2)CC1 (stereo not given) [hydroxyzine],1.41%,0.93%,1.56%,-1.88%,-4.3%
CC(=O)OCC(=O)[C@@]1(O)CC[C@H]2[C@@H]3CCC4=CC(=O)C=C[C@]4(C)[C@@]3(F)[C@@H](O)C[C@@]21C [isoflupredone-acetate],2.83%,2.61%,0.09%,1.17%,1.02%
CC(C)C[C@H](NC(=O)[C@@H](COC(C)(C)C)NC(=O)[C@H](Cc1ccc(O)cc1)NC(=O)[C@H](CO)NC(=O)[C@H](Cc1c[nH]c2ccccc12)NC(=O)[C@H](Cc1cnc[nH]1)NC(=O)[C@@H]1CCC(=O)N1)C(=O)N[C@@H](CCCNC(=N)N)C(=O)N1CCC[C@H]1C(=O)NNC(N)=O [goserelin-acetate],1.97%,1.03%,2.63%,-0.57%,5.2%
CCn1nc(C(=O)O)c(=O)c2cc3c(cc21)OCO3 [cinoxacin],0.52%,-0.24%,0.19%,0.12%,-1.09%
Cc1ccc2c(c1)C(=O)[C@]1(O)CCN(c3ccccc3)C1=N2 (racemic) [blebbistatin-(+/-)],0.35%,-0.695%,-1.93%,-1.36%,-2.33%
Cc1c(-c2ccc(O)cc2)n(Cc2ccc(OCCN3CCCCCC3)cc2)c2ccc(O)cc12 [bazedoxifene],-2%,-3.97%,-2.44%,-5.76%,48.9% (active)
Cn1c(=O)[nH]c2ncn(C)c2c1=O [paraxanthine],1.63%,1.68%,0.01%,2.99%,-0.26%
CC(C)[C@H](N)C(=O)OCC(CO)OCn1cnc2c(=O)nc(N)[nH]c21 (mixture of isomers) [valganciclovir],6.98%,8.27%,4.51%,8.72%,1.96%
O=C(NCCN1CCCCC1)c1ccc(I)cc1 [N-[2-(piperidinylamino)ethyl]-4-iodobenzamide],0.64%,2%,-0.15%,-2.57%,-1.77%
O=C(Nc1ccccc1)N[C@H]1C[C@H](C(=O)O)Nc2cc(Cl)cc(Cl)c21,-0.64%,-2.48%,0.61%,-0.05%,0.62%
Cc1cc(C(=O)Nc2cccc(C(=O)Nc3cccc(C(F)(F)F)c3)c2)on1,0.37%,3.92%,-2.18%,-1.26%,-3.26%
NNC(=O)CSc1nc2scc(-c3ccccc3)c2c(=O)n1-c1ccccc1,-1.69%,1.94%,-0.83%,-2.58%,-1.58%
